# From PubChem BioAssay (NCATS)
# Inconclusive results are not listed. Calls of active or inactive are those of the source. Calls follow the shape of the dose curve; as a rule, active = well fitted inhibition curve with a large enough effect; inconclusive = small, poorly fitted or top-dose-only effect; inactive = flat fitted curve, though single readings scatter.
# Assay: P-glycoprotein substrates identified in KB-8-5-11 adenocarcinoma cell line, qHTS therapeutic library screen (AID 1346987); also: nearly all actives have a fitted effect of over 65% in size
# Conditions: KB-8-5-11 (P-gp overexpressing) viability, CellTiter-Glo, 72 h; series mostly up to 44.5 µM; activity change, negative = cytotoxicity: at the top concentration
# Outline: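 Compounds are pinned in dose-response onto KB-8-5-11 cells (500 cells/well, colchicine-free medium) and left 72 h at 37 degree C. CellTiter-Glo luminescence then yields AC50 values.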
# % is scaled to controls: 0 for no effect and ±100 for the full control effect; potency is read from the fitted curve at half-maximal effect.
SMILES,Potency,"activity change, negative = cytotoxicity",outcome
C=CC(=O)Nc1cccc(Nc2nc(Nc3ccc(N4CCN(C(C)=O)CC4)cc3OC)ncc2C(F)(F)F)c1,20.6 µM (active),,
Cn1nnc(-c2ccc(-c3ccc(N4C[C@H](CO)OC4=O)cc3F)cn2)n1,,-10.6% (inactive),
CC(C)c1cc(CNc2nc(Nc3cc(C4CC4)[nH]n3)cc(N3CCN(C)CC3)n2)on1,5.8 µM (active),,
COc1ccccc1Oc1ccc(N(Cc2cccnc2)S(=O)(=O)CC(F)(F)F)cc1,,9.12% (inactive),
CC1(C)CCCC2(C)C1CC=C1C(=O)OC(O)C12O (stereo not drawn),,1.31% (inactive),
C/C=C/C1=CC2=C(CO1)C(=O)C(C)(O)C(OC(=O)c1c(C)cc(OC)cc1O)C2 (stereo not drawn),,-16.2% (inactive),
NCc1c[nH]c(=S)n1[C@@H]1CCc2c(F)cc(F)cc2C1,,6.67% (inactive),
CC(=O)c1ccc2c(c1)C(O)C(C(C)(C)O)O2 (stereo not drawn),,2.74% (inactive),
c1ccc(-c2ncc(CN3CCN(c4ncccn4)CC3)[nH]2)cc1,,-12% (inactive),
CN(C)C/C=C/C(=O)Nc1cccc(C(=O)Nc2ccc(Nc3nccc(-c4cccnc4)n3)cc2)c1,,,inactive
CC(=O)OC1C[C@]2(C)C(O)CC(C)=C[C@H](OC(=O)c3ccc(O)cc3)C2[C@]1(O)C(C)C (stereo partly drawn),,5.63% [at 17.3 µM] (inactive),
CC1(C)CCCC2(C)C(C(=O)O)=CCC12 (stereo not drawn),,-2.8% (inactive),
CCOC(=O)CCN(C(=O)c1ccc2c(c1)nc(CNc1ccc(C(=N)N)cc1)n2C)c1ccccn1,,-12.1% (inactive),
C[C@@H]1O[C@@H](O[C@@H]2[C@@H](O)[C@@H](O[C@]3(CO)O[C@H](CO)[C@@H](O)[C@@H]3OC(=O)/C=C/c3ccc(O)cc3)O[C@H](CO)[C@H]2OC(=O)/C=C/c2ccc(O)cc2)[C@H](O)[C@H](O)[C@H]1O[C@@H]1O[C@@H](C)[C@H](O[C@@H]2OC[C@](O)(CO)[C@H]2O)[C@@H](O)[C@H]1O,,9.01% [at 9.29 µM] (inactive),
CC1C(=O)CC2C3CCC(C(=O)O)C12CC3(C)CO (stereo not drawn),,-8.27% (inactive),
COC(=O)N[C@@H](C)CNc1nccc(-c2cn(C(C)C)nc2-c2cc(Cl)cc(NS(C)(=O)=O)c2F)n1,,-17.3% (inactive),
CC1OC(OC2CCC3(C)C(CCC4(C)C3CC=C3C5CC(C)(C)CCC5(C(=O)OC5OC(CO)C(O)C(O)C5O)CCC34C(=O)O)C2(C)C)C(O)C(O)C1O (stereo not drawn),,,inactive [at 17.3 µM]
CC1COC2(OC3CC4C5CC(O[C@@H]6O[C@H](C)[C@@H](O[C@@H]7O[C@@H](C)[C@H](O)[C@@H](O)[C@H]7O)[C@H](O)[C@H]6O)C6CC(O)CCC6(C)C5CCC4(C)C3C2C)C(O)C1 (stereo partly drawn),,-1.08% [at 17.3 µM] (inactive),
